A short description of assay [1]: ATG_TCF_b_cat_CIS: Attagene CIS-FACTORIAL HepG2 Assay for human T-Cell-Factor with beta-catenin (TCF/b-cat) (AID 2282965; active means hit-call score of the fitted dose curve at least 0.9, where 1 is the maximum; inactive means score below 0.9). Particulars: HepG2 TCF/beta-catenin cis-reporter transcription, actives raise or lower the signal. The gist of the method:
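Endogenous transcription factor activity is captured through cis-promoter reporter constructs transiently introduced into human HepG2 liver cells. Induced reporter mRNA is measured after 24 h and fitted bidirectionally relative to DMSO.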

The nature of assay [2]: ATG_TAL_CIS: Attagene CIS-FACTORIAL HepG2 Assay for human TAL Basal Promoter (AID 2282966; active means hit-call score of the fitted dose curve at least 0.9, where 1 is the maximum; inactive means score below 0.9;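 further: background control endpoint measuring basal TAL promoter reporter mRNA not a specific factor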). The note with it: HepG2 Attagene cis-factorial TAL promoter reporter; actives raise or lower the signal. In outline:
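HepG2, transient MRTU transfection, 24 h compound exposure; RNA → oligo(dT) RT → PCR → 6-FAM primer extension → HpaI digest → CE fluorescence. Bidirectional curve fit vs DMSO. Background-control readout.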

Assay [3] can be described thus: ATG_TGFb_CIS: Attagene CIS-FACTORIAL HepG2 Assay for human Transforming Growth Factor (TGF) (AID 2282967; active means hit-call score of the fitted dose curve at least 0.9, where 1 is the maximum; inactive means score below 0.9). The note with it: HepG2 Attagene CIS TGFb reporter, mRNA transcription; actives raise or lower the signal. In outline:
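Transcript-level reporter readout: HepG2 transfectants, 24 h exposure, RNA to cDNA, reporter-specific PCR, fluorescent primer extension, capillary sizing against ROX standards. Gain- or loss-of-signal relative to DMSO.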

The target in assay [4] is Nuclear receptor subfamily 1 group I member 3 (Homo sapiens) (UniProt Q14994). As to the kind of experiment: ATG_CAR_TRANS: Attagene TRANS-FACTORIAL HepG2 Assay for human Constitutive Androstane Receptor (CAR) (AID 2282969).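 Further: activators raise reporter mRNA above DMSO so AC50 marks induction.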 The note with it: HepG2 Attagene TRANS-FACTORIAL CAR reporter. The gist of the method: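 Signal is reporter mRNA induction relative to DMSO, measured 24 h after dosing by RT-PCR with fluorescent primer extension and capillary electrophoresis. Human HepG2 liver cells carried transiently transfected chimeric NR-Gal4/GAL4-UAS reporter constructs.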
Chain of Nuclear receptor subfamily 1 group I member 3 (Homo sapiens) (Q14994 whole entry, looked up, the tested form may be a part): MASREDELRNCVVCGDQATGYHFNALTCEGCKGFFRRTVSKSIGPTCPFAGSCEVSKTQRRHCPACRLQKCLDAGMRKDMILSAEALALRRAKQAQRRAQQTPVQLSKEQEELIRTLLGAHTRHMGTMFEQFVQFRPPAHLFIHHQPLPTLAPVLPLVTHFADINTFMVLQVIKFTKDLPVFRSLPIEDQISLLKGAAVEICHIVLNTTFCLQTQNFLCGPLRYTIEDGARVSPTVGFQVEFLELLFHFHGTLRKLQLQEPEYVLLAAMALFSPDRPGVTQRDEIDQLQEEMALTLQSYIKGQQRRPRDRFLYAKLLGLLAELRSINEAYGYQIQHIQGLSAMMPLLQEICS

In assay [5] the target is X-box-binding protein 1 (Homo sapiens) (UniProt P17861). Put plainly: ATG_Xbp1_CIS: Attagene CIS-FACTORIAL HepG2 Assay for human X-box Binding Protein 1 (XBP1) (AID 2282972; active means hit-call score of the fitted dose curve at least 0.9, where 1 is the maximum; inactive means score below 0.9). Particulars: HepG2 XBP1 cis-element reporter, Attagene multiplex; actives raise or lower the signal. The gist of the method: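 Changes in reporter transcript abundance, read by RT-PCR and capillary electrophoresis, reflect endogenous transcription factor activity. Transfected HepG2 cells received compound for 24 hours; DMSO defined baseline for bidirectional analysis.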
Chain of X-box-binding protein 1 (Homo sapiens) (P17861 whole entry, looked up): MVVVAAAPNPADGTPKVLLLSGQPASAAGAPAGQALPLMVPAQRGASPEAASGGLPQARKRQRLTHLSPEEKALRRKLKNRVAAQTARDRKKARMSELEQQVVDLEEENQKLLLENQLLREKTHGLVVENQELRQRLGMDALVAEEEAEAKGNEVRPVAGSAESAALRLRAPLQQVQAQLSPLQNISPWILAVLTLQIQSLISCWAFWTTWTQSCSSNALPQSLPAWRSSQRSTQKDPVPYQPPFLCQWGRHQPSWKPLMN

The nature of assay [6]: ATG_M_19_TRANS: Attagene TRANS-FACTORIAL HepG2 Assay for M19 Transcription Factor (Internal Marker) (AID 2282974). Particulars: HepG2 Attagene TRANS-FACTORIAL M19 internal marker reporter. In outline:
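Fluorescence of 6-FAM-labelled reporter cDNA fragments, separated by capillary electrophoresis, served as the readout. These derived from HepG2 cells carrying transfected GAL4-UAS reporter units after 24 h dosing, with DMSO as negative control.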

Assay [7] concerns the target Oxysterols receptor LXR-alpha (Homo sapiens) (UniProt Q13133). As to the kind of experiment: ATG_LXRa_TRANS: Attagene TRANS-FACTORIAL HepG2 Assay for human Liver X Receptor alpha (LXRa) (AID 2282980). Particulars: HepG2 Attagene TRANS reporter, LXRa transactivation. The gist of the method: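 Read-out: reporter transcript levels by RT-PCR plus capillary electrophoresis, fluorescence intensity. Transiently transfected HepG2, exogenous NR-GAL4 chimera, GAL4-UAS reporters; 24 h compound exposure. Activity = increase over DMSO negative control.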

The target in assay [8] is Oxysterols receptor LXR-beta (Homo sapiens) (UniProt P55055). Put plainly: ATG_LXRb_TRANS: Attagene TRANS-FACTORIAL HepG2 Assay for human Liver X Receptor beta (LXRb) (AID 2282981). Particulars: HepG2 Attagene TRANS GAL4-LXRb reporter, mRNA. In outline: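 After 24 h of chemical treatment, transfected HepG2 cells yield total RNA; reporter cDNA is PCR-amplified, FAM-labelled, HpaI-cut and run on capillary electrophoresis. Signal reflects chimeric LXRb-Gal4 activity on GAL4-UAS reporters.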
Chain of Oxysterols receptor LXR-beta (Homo sapiens) (P55055 whole entry, looked up, the tested form may be a part): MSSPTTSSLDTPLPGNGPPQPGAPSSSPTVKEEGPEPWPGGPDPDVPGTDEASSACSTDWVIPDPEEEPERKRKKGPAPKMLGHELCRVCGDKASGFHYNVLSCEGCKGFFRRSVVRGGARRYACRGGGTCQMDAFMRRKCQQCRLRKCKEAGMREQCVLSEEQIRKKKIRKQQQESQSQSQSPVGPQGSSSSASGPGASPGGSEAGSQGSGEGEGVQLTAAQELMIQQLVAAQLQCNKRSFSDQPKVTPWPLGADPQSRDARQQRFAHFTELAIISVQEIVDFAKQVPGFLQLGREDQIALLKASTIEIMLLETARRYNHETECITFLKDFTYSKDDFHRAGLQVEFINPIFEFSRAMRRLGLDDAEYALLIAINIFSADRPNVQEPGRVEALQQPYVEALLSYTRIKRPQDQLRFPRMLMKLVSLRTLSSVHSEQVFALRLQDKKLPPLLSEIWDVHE

Assay [9] has as its target Hepatocyte nuclear factor 4-alpha (Homo sapiens) (UniProt P41235). Put plainly: ATG_HNF4a_TRANS: Attagene TRANS-FACTORIAL HepG2 Assay for human Hepatocyte Nuclear Factor 4 alpha (HNF4a) (AID 2282982). The note with it: HepG2 HNF4a transactivation reporter, mRNA readout. The gist of the method: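 Multiplexed reporter assay: transfected HepG2, 24 h exposure, total RNA → oligo(dT) RT → PCR → 6-FAM extension → HpaI digest → CE fluorescence. DMSO = negative control.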

The nature of assay [10]: ATG_M_06_TRANS: Attagene TRANS-FACTORIAL HepG2 Assay for M06 Transcription Factor (Internal Marker) (AID 2282983). The note with it: HepG2 Attagene TRANS M06 internal marker reporter. The gist of the method: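 Read-out: fluorescent reporter cDNA fragments resolved by capillary electrophoresis after RT-PCR and HpaI cut. Source cells were HepG2 carrying transfected multi-reporter GAL4 constructs, dosed 24 h. Increase over DMSO control analysed.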

For assay [11], the target named is Nuclear receptor subfamily 4 group A member 2 (Homo sapiens) (UniProt P43354). As to the kind of experiment: ATG_NURR1_TRANS: Attagene TRANS-FACTORIAL HepG2 Assay for human Nuclear Receptor Related Protein 1 (NURR1) (AID 2282985). The note with it: HepG2 Attagene TRANS reporter, mRNA readout. The gist of the method:
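Measures transcriptional activation by an exogenous NR-Gal4 chimera in transfected HepG2 liver cells. After 24 h, reporter RNA is reverse-transcribed, amplified and resolved by capillary electrophoresis; DMSO defines baseline.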

The target in assay [12] is Transcriptional activator Myb (Homo sapiens) (UniProt P10242). As to the kind of experiment: ATG_Myb_CIS: Attagene CIS-FACTORIAL HepG2 Assay for human Myeloblastosis (Myb) Proto-Oncogene Transcription Factor (AID 2282986; active means hit-call score of the fitted dose curve at least 0.9, where 1 is the maximum; inactive means score below 0.9). The note with it: HepG2 Attagene CIS-FACTORIAL Myb reporter transcription; actives raise or lower the signal. In outline:
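Reporter transcript levels, quantified by fluorescent RT-PCR and capillary electrophoresis, serve as the read-out. Transfected HepG2 cells carrying cis-promoter reporter units are dosed for 24 hours, and curves are fitted bidirectionally against DMSO controls.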

The target of assay [13] is Estrogen receptor (Homo sapiens) (UniProt P03372). As to the kind of experiment: ATG_ERa_TRANS: Attagene TRANS-FACTORIAL HepG2 Assay for human Estrogen Receptor alpha (ERa) (AID 2282970). Particulars: HepG2 Attagene TRANS ERa GAL4 reporter, mRNA. The gist of the method:
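Reporter mRNA induction after 24 hours, detected by fluorescent RT-PCR and capillary electrophoresis, gives the read-out. Cells are HepG2 transiently transfected with GAL4-UAS reporter transcription units responding to chimeric NR-Gal4. Activity is taken as gain of signal over DMSO baseline.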

A short description of assay [14]: ATG_M_32_TRANS: Attagene TRANS-FACTORIAL HepG2 Assay for M32 Transcription Factor (Internal Marker) (AID 2282984). The note with it: HepG2 Attagene TRANS M32 internal marker reporter. The gist of the method:
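Cell-based TRANS-format assay in HepG2: exogenous chimeric GAL4 reporter units transiently expressed, compounds applied 24 h. Reporter mRNA detected by RT-PCR plus capillary electrophoresis; this readout is an internal background marker.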

Assay [15] addresses Estrogen-related receptor gamma (Homo sapiens) (UniProt P62508). Put plainly: ATG_ERRg_TRANS: Attagene TRANS-FACTORIAL HepG2 Assay for human Estrogen-Related Receptor gamma (ERRg) (AID 2282977).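 Further: hits increase reporter signal over DMSO so potencies reflect activators.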 The note with it: HepG2 Attagene TRANS reporter, ERRg transactivation. In outline:
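Exogenous NR-Gal4 chimera activity was assessed in HepG2 cells bearing transfected GAL4-UAS reporters. After 24 h dosing, total RNA underwent RT-PCR, fluorescent primer extension and HpaI digestion before capillary electrophoresis, with gain of signal scored against DMSO.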

The target in assay [16] is Glucocorticoid receptor (Homo sapiens) (UniProt P04150). As to the kind of experiment: ATG_GR_TRANS: Attagene TRANS-FACTORIAL HepG2 Assay for human Glucocorticoid Receptor (GR) (AID 2282978).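 Further: activators score as hits since higher reporter transcript over DMSO is fitted.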 The note with it: HepG2 Attagene TRANS GR reporter, mRNA transcription. In outline: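 Fluorescent capillary-electrophoresis quantitation of reporter mRNA is the readout, taken 24 h after dosing human HepG2 cells carrying transiently transfected GAL4-UAS reporter units activated by chimeric NR-GAL4 fusions; activity scored as induction over DMSO.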
Chain of Glucocorticoid receptor (Homo sapiens) (P04150 whole entry, looked up, the tested form may be a part): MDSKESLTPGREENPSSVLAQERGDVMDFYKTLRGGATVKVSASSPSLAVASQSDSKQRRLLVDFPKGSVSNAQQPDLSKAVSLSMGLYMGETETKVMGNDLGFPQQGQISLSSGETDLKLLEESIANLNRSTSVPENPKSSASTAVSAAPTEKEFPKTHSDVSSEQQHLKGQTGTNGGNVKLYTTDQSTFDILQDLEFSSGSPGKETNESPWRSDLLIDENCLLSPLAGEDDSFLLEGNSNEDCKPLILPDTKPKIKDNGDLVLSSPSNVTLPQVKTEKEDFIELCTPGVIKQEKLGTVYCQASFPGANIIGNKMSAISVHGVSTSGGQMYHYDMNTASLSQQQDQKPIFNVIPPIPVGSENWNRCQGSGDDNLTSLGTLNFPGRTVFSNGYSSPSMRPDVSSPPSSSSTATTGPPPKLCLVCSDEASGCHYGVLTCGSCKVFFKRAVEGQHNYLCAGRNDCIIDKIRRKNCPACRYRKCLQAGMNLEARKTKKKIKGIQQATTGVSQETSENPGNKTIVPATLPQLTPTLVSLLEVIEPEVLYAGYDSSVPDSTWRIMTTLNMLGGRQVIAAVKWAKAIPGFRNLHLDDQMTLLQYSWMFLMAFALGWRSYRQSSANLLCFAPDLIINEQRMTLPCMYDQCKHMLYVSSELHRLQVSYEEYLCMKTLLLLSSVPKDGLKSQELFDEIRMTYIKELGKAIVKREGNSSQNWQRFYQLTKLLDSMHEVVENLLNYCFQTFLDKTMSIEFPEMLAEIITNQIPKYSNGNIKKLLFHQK

Assay [17] addresses Steroid hormone receptor ERR1 (Homo sapiens) (UniProt P11474). Put plainly: ATG_ERRa_TRANS: Attagene TRANS-FACTORIAL HepG2 Assay for human Estrogen-Related Receptor alpha (ERRa) (AID 2282971). The note with it: HepG2 Attagene TRANS reporter, ERRa transactivation. The gist of the method: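 Transfected HepG2, 24 h dosing, ERRa-Gal4 chimera driving GAL4-UAS reporter. Readout: reporter mRNA via RT-PCR plus capillary electrophoresis (fluorescence). Positive direction vs DMSO control.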

Assay [18] can be described thus: ATG_GAL4_TRANS: Attagene TRANS-FACTORIAL HepG2 Assay for GAL4 (Internal Marker) (AID 2282976). The note with it: HepG2 Attagene TRANS GAL4 internal marker reporter. In outline:
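RT-PCR/capillary electrophoresis readout of reporter mRNA. HepG2, transient MRTU transfection (GAL4-UAS reporters), 24 h compound exposure. Background-control endpoint, positive direction vs DMSO baseline.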

Assay [19] addresses Bile acid receptor (Homo sapiens) (UniProt Q96RI1). Put plainly: ATG_FXR_TRANS: Attagene TRANS-FACTORIAL HepG2 Assay for Farnesoid X Receptor (FXR) (AID 2282979).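 Further: hits raise reporter mRNA above DMSO so AC50 marks FXR activation.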 The note with it: HepG2 Attagene TRANS FXR-GAL4 reporter transcription. In outline: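 Read-out: fluorescent reporter transcripts quantified by capillary electrophoresis after RT-PCR of total RNA. Source cells were HepG2 transiently carrying chimeric NR-GAL4 plus GAL4-UAS reporter units, dosed 24 h. Activity fitted upward relative to DMSO baseline.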

Results filed as inconclusive are left out. Activity calls are given as the source filed them. How the source made its calls, unless noted: active means hit-call score of the fitted dose curve at least 0.9, where 1 is the maximum; inconclusive means response in the unintended direction; inactive means score below 0.9.

Chain of Estrogen receptor (Homo sapiens) (P03372 whole entry, looked up, the tested form may be a part): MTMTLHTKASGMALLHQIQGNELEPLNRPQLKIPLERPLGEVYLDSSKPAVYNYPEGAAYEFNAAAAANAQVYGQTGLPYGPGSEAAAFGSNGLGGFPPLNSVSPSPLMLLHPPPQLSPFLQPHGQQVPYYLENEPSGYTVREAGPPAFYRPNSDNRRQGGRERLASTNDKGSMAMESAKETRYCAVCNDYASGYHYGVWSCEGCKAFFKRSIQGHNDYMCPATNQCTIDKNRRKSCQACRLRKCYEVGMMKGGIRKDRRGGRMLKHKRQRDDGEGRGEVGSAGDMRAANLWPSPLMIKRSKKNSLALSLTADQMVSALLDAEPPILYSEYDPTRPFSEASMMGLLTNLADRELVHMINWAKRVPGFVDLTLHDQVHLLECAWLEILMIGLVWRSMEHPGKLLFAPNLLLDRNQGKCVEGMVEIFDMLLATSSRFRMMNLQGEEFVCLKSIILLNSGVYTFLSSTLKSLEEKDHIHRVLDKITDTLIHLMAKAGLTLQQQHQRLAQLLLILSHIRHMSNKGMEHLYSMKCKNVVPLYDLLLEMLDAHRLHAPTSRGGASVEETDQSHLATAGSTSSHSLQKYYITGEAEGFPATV
Chain of Oxysterols receptor LXR-alpha (Homo sapiens) (Q13133 whole entry, looked up, the tested form may be a part): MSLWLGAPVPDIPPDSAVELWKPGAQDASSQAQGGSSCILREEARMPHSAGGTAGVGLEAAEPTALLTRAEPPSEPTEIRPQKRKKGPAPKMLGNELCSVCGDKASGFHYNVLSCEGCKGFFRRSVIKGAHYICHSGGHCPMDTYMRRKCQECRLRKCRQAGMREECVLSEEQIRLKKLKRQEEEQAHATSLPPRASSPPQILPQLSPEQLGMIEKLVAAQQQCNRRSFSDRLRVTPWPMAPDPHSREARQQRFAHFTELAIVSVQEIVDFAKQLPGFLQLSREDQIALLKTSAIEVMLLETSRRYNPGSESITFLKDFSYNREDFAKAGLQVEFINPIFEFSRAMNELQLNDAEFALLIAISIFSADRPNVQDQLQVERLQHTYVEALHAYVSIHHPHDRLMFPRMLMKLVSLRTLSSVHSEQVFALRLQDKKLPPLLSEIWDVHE
Chain of Hepatocyte nuclear factor 4-alpha (Homo sapiens) (P41235 whole entry, looked up): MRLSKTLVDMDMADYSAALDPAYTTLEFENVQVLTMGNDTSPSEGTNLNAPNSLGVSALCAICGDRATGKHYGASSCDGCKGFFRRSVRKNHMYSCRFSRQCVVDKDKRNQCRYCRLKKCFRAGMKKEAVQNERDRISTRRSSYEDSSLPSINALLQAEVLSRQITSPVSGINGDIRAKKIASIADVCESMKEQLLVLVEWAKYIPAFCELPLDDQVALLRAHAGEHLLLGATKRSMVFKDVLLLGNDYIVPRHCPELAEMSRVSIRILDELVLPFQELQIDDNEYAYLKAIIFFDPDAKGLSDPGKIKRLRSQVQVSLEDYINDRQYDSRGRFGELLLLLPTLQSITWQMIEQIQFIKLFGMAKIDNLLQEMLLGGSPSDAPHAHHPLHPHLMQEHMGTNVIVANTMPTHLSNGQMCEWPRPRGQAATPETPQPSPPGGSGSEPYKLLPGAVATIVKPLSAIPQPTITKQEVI
Chain of Nuclear receptor subfamily 4 group A member 2 (Homo sapiens) (P43354 whole entry, looked up, the tested form may be a part): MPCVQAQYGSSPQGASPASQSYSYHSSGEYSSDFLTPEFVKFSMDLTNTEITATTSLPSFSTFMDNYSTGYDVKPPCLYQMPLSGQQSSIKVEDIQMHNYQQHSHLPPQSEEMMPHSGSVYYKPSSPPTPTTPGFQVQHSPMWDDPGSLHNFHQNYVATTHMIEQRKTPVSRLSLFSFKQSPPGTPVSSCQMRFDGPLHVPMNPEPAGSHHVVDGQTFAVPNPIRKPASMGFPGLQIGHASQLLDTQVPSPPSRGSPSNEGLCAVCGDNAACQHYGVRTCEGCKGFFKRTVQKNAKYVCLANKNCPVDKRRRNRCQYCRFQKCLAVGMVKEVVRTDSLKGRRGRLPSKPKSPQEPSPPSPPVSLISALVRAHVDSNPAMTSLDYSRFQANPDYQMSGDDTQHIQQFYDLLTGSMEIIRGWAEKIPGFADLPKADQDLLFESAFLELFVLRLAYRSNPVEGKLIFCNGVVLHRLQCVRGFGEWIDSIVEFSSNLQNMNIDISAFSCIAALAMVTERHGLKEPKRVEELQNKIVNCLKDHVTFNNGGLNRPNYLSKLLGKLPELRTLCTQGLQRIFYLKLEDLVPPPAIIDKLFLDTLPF
Chain of Transcriptional activator Myb (Homo sapiens) (P10242 whole entry, looked up): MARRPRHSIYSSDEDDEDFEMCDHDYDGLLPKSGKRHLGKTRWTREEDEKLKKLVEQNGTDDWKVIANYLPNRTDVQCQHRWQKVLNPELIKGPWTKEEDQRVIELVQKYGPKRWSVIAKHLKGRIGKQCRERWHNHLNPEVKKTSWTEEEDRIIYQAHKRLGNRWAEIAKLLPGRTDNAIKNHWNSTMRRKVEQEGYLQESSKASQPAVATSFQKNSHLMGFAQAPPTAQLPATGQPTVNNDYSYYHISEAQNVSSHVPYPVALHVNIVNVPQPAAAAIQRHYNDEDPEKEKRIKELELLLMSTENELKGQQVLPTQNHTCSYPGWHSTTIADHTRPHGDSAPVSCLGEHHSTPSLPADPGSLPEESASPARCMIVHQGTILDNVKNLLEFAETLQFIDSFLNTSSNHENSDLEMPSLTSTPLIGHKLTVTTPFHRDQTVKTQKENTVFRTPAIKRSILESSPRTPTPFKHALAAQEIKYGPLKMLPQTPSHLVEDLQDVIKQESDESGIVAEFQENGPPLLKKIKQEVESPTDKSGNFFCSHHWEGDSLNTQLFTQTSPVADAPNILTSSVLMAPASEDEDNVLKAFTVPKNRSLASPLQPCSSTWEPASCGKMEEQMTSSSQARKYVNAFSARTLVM

In the case of `O=c1cc(-c2ccc(O)cc2)oc2cc(O)cc(O)c12`, the call in [1], in [2], in assay [3], in assay [4], in [6] and in assay [7] was inactive. The compound was classed as inactive in assay [8], in assay [9], in [10], in assay [11] and in [12]. For the same compound, the AC50 (usually the midpoint of the concentration-response curve, whichever way the signal moves) in assay [5] is 16.2 µM (active).

With `CC(C)N1C(=O)c2ccccc2C1=O`, the outcome in assay [1], in assay [2], in assay [3], in [4], in assay [5] and in assay [7] was inactive. Moreover, the call in assay [10], in assay [14] and in [12] was inactive. Also, in [13], the AC50 was 42.8 µM (active).

In the case of `Cc1cccc(O)c1`, the compound was classed as inactive in assay [1], in [2], in assay [3], in [4], in assay [13] and in assay [5]. In addition, the call in assay [15], in assay [16], in assay [14], in assay [11] and in assay [12] was inactive.

Regarding `CC1=CCC(C(C)C)=CC1`, the compound was classed as inactive in assay [1], in assay [2], in assay [3], in assay [4], in assay [5] and in assay [6]. In addition, the result in assay [8] and in assay [12] was inactive.

Take `CCC(C)(C)C1CCC(OC)CC1` (centres undefined): the call in assay [1], in assay [2], in assay [3], in [4], in assay [5] and in assay [6] was inactive. Further, the result in assay [7], in [8] and in [12] was inactive. The AC50 in assay [13] was 58.7 µM (active).

With `CC(C)C(=O)c1ccccc1`, the outcome in assay [1], in [2], in assay [3], in assay [17], in [5] and in assay [6] was inactive. Besides, the compound was classed as inactive in assay [18], in [7], in [9], in assay [10], in assay [14] and in assay [12]. Also, the AC50 in assay [13] was 0.604 µM (active).

On to `O=C(O)c1ccc(C(=O)O)c(C(=O)O)c1`, for which the result in assay [1], in assay [2], in assay [3], in assay [4], in [13] and in assay [17] was inactive. Moreover, the call in assay [5], in [15], in [16], in assay [7], in assay [10] and in [14] was inactive. For the same compound, the outcome in [11] and in [12] was inactive.

`CCCCCCCCOC(=O)c1ccc(O)cc1`: the compound was called inactive in assay [1], in [2], in [3], in assay [4], in assay [5] and in [6]. Further, the result in assay [18], in assay [16], in [7], in assay [9], in [14] and in assay [12] was inactive. For the same compound, the AC50 in assay [13] is 5.53 µM (active).

As to `CC1=CCC(=C(C)C)CC1`, the compound was classed as inactive in [1], in [2], in [3], in assay [4], in assay [5] and in [6]. The outcome in assay [18], in [7], in assay [9], in assay [11] and in assay [12] was inactive. Moreover, the AC50 in [13] was 33.3 µM (active).

Consider `Cc1ccccc1S`, for which the AC50 in assay [1] was 55.9 µM (active); in assay [5], 75.5 µM (active). The result in [2], in assay [3], in assay [4], in assay [13], in assay [6] and in assay [19] was inactive. The compound was called inactive in assay [9] and in assay [12].

`[Cu+]`: the outcome in assay [1], in assay [2], in [3], in assay [13], in assay [5] and in assay [6] was inactive. Also, the result in assay [16], in assay [9], in assay [14], in assay [11] and in assay [12] was inactive.

The values above are taken from PubChem BioAssay (EPA / NIEHS).
